The list is not random: actives were taken first. Their share in the collection is about 3.5%.
rCAG binder – binders of r(CAG) RNA repeats, primary screen, biochemical, fluorescence; r(CAG) RNA repeat, TO-PRO-1 dye displacement fluorescence; inhibition, % at 3 µM; 370,000 tested, 1.3% active; AID 651821, 2012;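 active means inhibition above the plate cutoff, the mean of all test compounds on that plate plus 3 SD, cut at about 35% in these data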;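 further: 0% = DMSO alone and 100% = 100 µM mitoxantrone as full dye displacement; higher means more dye released from RNA so lower well fluorescence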
UHRF1 binding – UHRF1 methylated DNA binding inhibitors, primary screen, counter-screen for MBD2 inhibitor project, biochemical, TR-FRET, human UHRF1, single concentration | E3 ubiquitin-protein ligase UHRF1 (Homo sapiens), Q96T88 | UHRF1 binding to methylated oligo | inhibition, % at 4.4 µM | 370,000 tested, 0.75% active | AID 687016, 2013; in the data active means inhibition above about 21%;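 further: UHRF1 SRA domain binding a hemimethylated CpG hairpin DNA probe; 0% = median of test compound wells and 100% = reference inhibitor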
Target sequence (Q96T88 whole entry, looked up, the tested form may be a part): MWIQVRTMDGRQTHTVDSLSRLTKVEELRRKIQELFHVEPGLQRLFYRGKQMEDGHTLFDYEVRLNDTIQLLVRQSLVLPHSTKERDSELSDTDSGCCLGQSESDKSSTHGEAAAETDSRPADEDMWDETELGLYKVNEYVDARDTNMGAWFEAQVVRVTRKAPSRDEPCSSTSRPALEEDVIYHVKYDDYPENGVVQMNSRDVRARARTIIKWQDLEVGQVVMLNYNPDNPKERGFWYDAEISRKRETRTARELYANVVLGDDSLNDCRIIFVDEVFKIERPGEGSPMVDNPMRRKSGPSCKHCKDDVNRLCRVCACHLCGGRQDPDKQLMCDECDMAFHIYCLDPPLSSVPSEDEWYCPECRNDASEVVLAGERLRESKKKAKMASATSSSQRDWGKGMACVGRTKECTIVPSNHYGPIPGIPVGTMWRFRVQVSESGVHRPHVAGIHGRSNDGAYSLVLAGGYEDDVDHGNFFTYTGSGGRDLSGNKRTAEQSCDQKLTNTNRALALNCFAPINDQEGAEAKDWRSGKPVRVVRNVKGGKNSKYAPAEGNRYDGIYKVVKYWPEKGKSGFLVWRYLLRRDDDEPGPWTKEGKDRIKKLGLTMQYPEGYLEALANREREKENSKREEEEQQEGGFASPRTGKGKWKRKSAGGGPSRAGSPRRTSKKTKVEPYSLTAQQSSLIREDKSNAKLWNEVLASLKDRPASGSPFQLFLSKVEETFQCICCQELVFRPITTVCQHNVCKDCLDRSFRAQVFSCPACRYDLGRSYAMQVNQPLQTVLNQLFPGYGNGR
PG9 Ab binder – binders of HIV-1 gp120 antibody PG9, primary screen, biochemical, TR-FRET | HIV-1 gp120 / PG9 antibody interaction | TR-FRET gp120-PG9 antibody binding | inhibition, % at 6.7 µM | 360,000 tested, 0.43% active | AID 624416, 2012; in the data active means inhibition above about 8.5%
DNMT1 block – human DNMT1 methyltransferase inhibitors, primary screen, biochemical, molecular beacon, fluorescence, HinP1I cleavage, uHTS. inhibition (reported as % activation of signal), % at 10 µM. DNA (cytosine-5)-methyltransferase 1 (Homo sapiens), P26358. AID 588458, 2011. 360,000 tested, 0.83% active; in the data active means inhibition above about 50%
MBD2 inh – inhibitors of MBD2 binding to methylated DNA, primary screen, biochemical, TR-FRET, DNA-binding domain, human | MBD2 binding to methylated oligonucleotide | inhibition, % at 4.4 µM | 370,000 tested, 0.31% active; in the data active means inhibition above about 13%
LEDGF integ inh – blockers of LEDGF/p75-dependent integrase strand transfer – biochemical, TR-FRET, high throughput, primary screen; AID 743269, 2014; TR-FRET IN-LEDGF/p75 DNA integration, Eu/Cy5; 370,000 tested, 0.64% active; inhibition, % at 3.7 µM;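 active means inhibition above the screen-wide mean plus 3 SD, cut at about 13% in these data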;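 further: signal is the Cy5 over europium emission ratio at 671 and 618 nm; 0% = plate median of compound wells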
rCAG binder conf – small molecules binding CAG repeat RNA – biochemical, fluorescence, confirmation. shares compounds with rCAG binder. r(CAG) RNA repeat, TO-PRO-1 dye displacement fluorescence. inhibition, % at 3 µM. 4,300 tested, 70% active. AID 652065, 2013;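 active means inhibition above a per-plate cutoff, the mean inhibition of sample wells plus 3 SD, cut at about 35% in these data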;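 further: loss of TO-PRO-1 fluorescence as compound displaces dye from 1x1 AA loop RNA; 0% = DMSO only wells and 100% = 100 µM mitoxantrone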
DNA CAG counter – displacement of TO-PRO-1 from CAG DNA duplex, counter-screen for rCAG RNA repeat binder project, biochemical, fluorescence, TO-PRO-1 dye, d(CAG) DNA oligo. shares compounds with rCAG binder. d(CAG) DNA oligo TO-PRO-1 dye displacement. inhibition, % at 3 µM. 4,300 tested, 94% active. AID 652068, 2013;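 active means inhibition above its plate's cutoff, the mean test-well inhibition plus 3 SD, cut at about 4.8% in these data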;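 further: 0% = DNA dye mix with DMSO and 100% = 100 µM mitoxantrone; hits displace the dye from DNA and so lower well fluorescence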
Numbers without * were called inactive; x = not tested or not shown.

SMILES	rCAG binder	UHRF1 binding	PG9 Ab binder	DNMT1 block	MBD2 inh	LEDGF integ inh	rCAG binder conf	DNA CAG counter
COc1ccc(OCC(=O)NC(=S)Nc2ccc(S(=O)(=O)Nc3cc(OC)nc(OC)n3)cc2)cc1	52*	-1	-3	3	-2	4	53*	20*
COc1ccc(NC(=O)/C(C#N)=C/c2ccc(-c3ccccc3C(=O)O)o2)cc1	23	-5	-9	2	-1	2	x	x
COc1ccc(Nc2nc3cc(C)ccc3cc2C#N)c(OC)c1	1	2	0	-2	1	-1	x	x
N#C/C(=C\c1ccc(C(=O)O)cc1)c1nc2sc3c(c2c(=O)[nH]1)CCCC3	45*	3	0	43	2	6	55*	22*
O=[N+]([O-])c1cc(S(=O)(=O)O)cc([N+](=O)[O-])c1NN(c1ccccc1)c1ccccc1	48*	0	-2	7	-6	0	36*	11*
N#CC1=C(Nc2ccccc2Cl)SC2(CCCC2)NC1=O	x	x	x	-1	x	x	x	x
CC(C)N(CCn1c(SCC(=O)Nc2cccnc2Cl)nc2ccccc2c1=O)C(C)C	2	1	0	-2	-3	-1	x	x
Cc1ccc(OCc2nnc(SCC(=O)Nc3ccc(S(=O)(=O)Nc4cc(C)nc(C)n4)cc3)n2Cc2ccco2)cc1	38*	4	x	x	-3	-2	47*	13*
Cc1ccc(-n2nnnc2SCC(=O)NC(C(=O)O)(c2ccccc2)c2ccccc2)cc1C	38*	-2	0	-2	-5	1	38*	10*
CC(=O)c1ccc(NC(=O)CSC2=NS(=O)(=O)c3cc(Cl)ccc3N2)cc1	61*	0	0	3	-2	2	44*	14*
O=C(N/N=C/C(Cl)=C/c1ccc([N+](=O)[O-])cc1)C(=O)Nc1ccccc1C(=O)O	52*	0	0	-13	2	-3	46*	19*
COC(=O)[C@@H](C)NC(=O)C(Cc1ccc2c(c1)OCO2)NC(C)=O (some centres not stated)	3	-1	x	x	3	-4	x	x
COc1ccc(NC(=O)CNC(=O)c2sc3ccccc3c2Cl)c(OC)c1	7	-3	0	42	-6	-2	x	x
Cc1cc(NS(=O)(=O)c2ccc(NC(=O)Cc3ccc(Cl)c(Cl)c3)cc2)no1	49*	1	1	-1	4	0	35*	8.8*
COc1cc([C@@H]2CC=C(C(=O)O)[C@H](c3ccc(C)cc3)N2S(=O)(=O)c2ccc(C)cc2)cc(OC)c1OC	35*	-1	1	1	0	1	42*	8.6*
Cc1ccc(S(=O)(=O)N2[C@@H](c3ccc(Cl)cc3)C(C(=O)O)=CC[C@H]2c2ccc3c(c2)OCO3)cc1	54*	1	-2	0	-4	1	60*	23*
C=CCN1[C@H](CC(C)C)COc2cc(N3CCSCC3)ccc2S1(=O)=O	6	1	x	x	3	-3	x	x
O=C(NCc1ccccn1)C1Nc2ccc(OC(F)(F)F)cc2C2C=CCC12 (configuration not stated)	37*	-7	1	0	2	1	2	2
O=C(CSc1nc(O)c(Cc2ccccc2)c(=O)[nH]1)Nc1nnc(SCc2ccccc2)s1	53*	0	-1	-2	-6	-8	28	7.5*
O=C(COC(=O)/C=C/c1cccc(C(F)(F)F)c1)NC(=O)NCc1ccccc1	-11	0	-1	3	5	-2	x	x
COc1cc(OC)cc(C(=O)OCC(=O)NC2CCCCCCC2)c1	-2	2	-1	3	6	-2	x	x
COc1cccc(/C=C/C(=O)OCC(=O)NC2CC2)c1	0	-1	-1	0	1	2	x	x
COC(=O)[C@]12C[C@H](CC(=O)NCCC(C)C)C(=O)N(CCC3=CCCCC3)C1=C[C@H](C(C)C)O[C@@H]2C1CC1	3	1	x	x	1	-3	x	x
CCOC(=O)c1cnc2ccccc2c1NCCO	0	-2	1	-2	3	2	x	x
CCOC(=O)c1sc(N2C(=O)C(O)=C(C(=O)c3ccco3)C2c2ccc(C)o2)nc1C (configuration not stated)	44*	-1	-1	3	1	2	59*	21*
SMILES	rCAG binder	UHRF1 binding	PG9 Ab binder	DNMT1 block	MBD2 inh	LEDGF integ inh	rCAG binder conf	DNA CAG counter
Cc1ccc(SCc2cc(=O)c3c(=O)n(-c4ccccc4)[nH]c3[nH]2)cc1	62*	3	-5	-4	-4	-1	43*	17*
Brc1ccc2nc(-c3ccc(CN4CCC5(CC4)CNc4ccccc45)cc3)c(-c3ccccc3)nc2c1	12	0	3	x	5	-5	x	x
Cc1ccc(F)c(S(=O)(=O)NC(=O)C2(C)CCN2C(=O)C2(c3ccc(Cl)cc3)CCC2)c1 (configuration not stated)	36*	2	-2	-4	1	0	63*	24*
C=CCn1c(=NC(=O)c2cccs2)sc2cccc(OC)c21	14	2	0	-1	3	7	x	x
CCN(C(=O)CSc1nc2cc(C(=O)O)ccc2c(=O)n1Cc1ccccc1)c1ccccc1	38*	-1	-1	-1	-3	4	53*	16*
COc1ccc(NC(=O)c2nc3ccccc3s2)cc1	0	-5	0	-1	0	0	x	x
COc1ccc(CN(C)S(=O)(=O)c2nnc(NC(=O)c3cccc(F)c3)s2)cc1	41*	-1	1	-4	3	-3	64*	25*
C#CCOCCOCCOCCNc1nc(N2CCN(C(=O)[C@H](CO)n3cc([C@@H](N)C(C)C)nn3)CC2)nc(N2CCN(C(=O)[C@H](CCC(=O)O)n3cc([C@@H](N)CCCCN)nn3)CC2)n1	4	4	1	1	1	4	x	x
Cc1ccc(S(=O)(=O)N2[C@@H](c3ccccc3F)C(C(=O)O)=CC[C@H]2c2cccs2)cc1	45*	-1	-1	-1	2	4	46*	12*
Cc1ccc([C@H]2C(C(=O)O)=CC[C@@H](c3cccc(C)c3)N2S(=O)(=O)c2ccc(C)cc2)cc1	10	0	1	-1	2	0	x	x

Assay outcomes from PubChem BioAssay.
